Here are results for twelve compounds from PubChem BioAssay (NCATS).

Results filed as inconclusive are left out. Values without a mark were called inactive. Calls of active or inactive are those of the source. Calls follow the shape of the dose curve; as a rule, active = well fitted inhibition curve with a large enough effect; inconclusive = small, poorly fitted or top-dose-only effect; inactive = flat fitted curve, though single readings scatter.
% is scaled to controls: 0 for no effect and ±100 for the full control effect; potency is read from the fitted curve at half-maximal effect.

This test in a line: P-glycoprotein substrates identified in KB-8-5-11 adenocarcinoma cell line, qHTS therapeutic library screen (AID 1346987). Also: nearly all actives have a fitted effect of over 65% in size. The note with it: KB-8-5-11 (P-gp overexpressing) viability, CellTiter-Glo, 72 h; series mostly up to 44.5 µM; activity change, negative = cytotoxicity: at the top concentration. The method, boiled down: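 Steps: plate 500 KB-8-5-11 cells/well in DMEM + 10% FCS (colchicine removed); pin compounds in dose-response; incubate 72 h, 37 degree C, 5% CO2; add CellTiter-Glo, 5 min; read luminescence.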
As for `COC(=O)[C@@]1(O)C=CC[C@@H]2[C@@]3(C)C[C@@H](c4ccoc4)OC(=O)[C@H]3CC[C@]21C`, the compound was called inactive. Regarding `CC1CCC2C(C)(C)C(O)CCC2(C)C12Cc1c(O)cc3c(c1O2)C(N)=NC3` (configuration not stated), the “activity change, negative = cytotoxicity” value is 6.93%. Still for that read-out and setting: the same measure for `CC1(C)CC2C(O)C3=C(CC(C)(O)C2C1)C(=O)OC3O` (configuration not stated): 0.194%. Consider `Oc1ccc([C@H]2COc3cc(O)ccc3C2)cc1`, for which the compound was called inactive. The same measure, in the same setting: the entry for `C=CC1(C)C=C2C(=O)CC3C(C)(C)CCCC3(C(=O)O)C2(O)CC1` (configuration not stated) is “inactive”. For the compound `Cc1cc(Nc2ncc(Cl)c(Nc3ccccc3S(=O)(=O)C(C)C)n2)c(OC(C)C)cc1C1CCNCC1`, the Potency was 6.51 µM (active). As for `COc1cc(/C=C/C(=O)O[C@H]2[C@H](OC(=O)/C=C/c3cc(OC)c(O)c(OC)c3)O[C@H](CO[C@@H]3O[C@H](CO)[C@@H](O)[C@H](O)[C@H]3O)[C@@H](O)[C@@H]2O)ccc1O`, the “outcome” value is “inactive [at 17.3 µM]”. On to `O=C1NCc2nc3ccccc3c(=O)n2C1Cc1c[nH]c2ccccc12` (configuration not stated), for which the “activity change, negative = cytotoxicity” value was 9.9%. As for `OC[C@H]1O[C@@H](OCCc2ccc(O)cc2)[C@H](O)[C@@H](O)[C@@H]1O`, the Potency result was “inactive”. As to `COc1cc(C2Oc3c(OC)cc(/C=C/C(=O)OC[C@H]4O[C@@H](OC(C)(C)C(=O)O)[C@H](O)[C@@H](O)[C@@H]4O)cc3C2CO)ccc1O` (some centres not stated), the “activity change, negative = cytotoxicity” value was 5.69% [at 17.3 µM]. For `CN1C(=O)N[C@@H](Cc2c[nH]c3c(Cl)cccc23)C1=O`, the call was inactive. As for `CC(=O)OCC1=C[C@H](O)[C@@H]2C(C(=O)O)=CO[C@@H](O[C@@H]3O[C@H](CO)[C@@H](O)[C@H](O)[C@H]3O)[C@H]12`, the “activity change, negative = cytotoxicity” value is 4.62% [at 17.3 µM].
